Assay outcomes from PubChem.
Most compounds without a hit are left out; they make up all but 2.8% or so of the library.
HIF-2a inh = inhibitors of HIF-2a | 786-0 RCC cells HIF-2a reporter, luciferase luminescence, overnight | inhibition, % at 18.8 µM | actives 0.72% (n = 360,000) | AID 624352;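 active = inhibition of the luminescence signal of 40% or more relative to plate controls, in a single-dose primary screen at 18.75 µM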
Shn3 inh set2 = reduces Shn3 3'UTR luciferase signal in osteoblasts | Clone20 osteoblast Shn3 3'UTR firefly luciferase, 24 h | inhibition, % at 12.5 µM | actives 0.52% (n = 360,000) | AID 588674;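 active = mean inhibition of at least 75% with every replicate also reaching 75%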
Peg3 prom inh = reduces Peg3 promoter-driven luciferase expression in HeLa. HeLa PEG-Prom luciferase reporter, luminescence, overnight. inhibition, % at 20 µM. actives 1.7% (n = 360,000);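 active = inhibition of at least 50% at 20 µM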
PAX8 reporter = inhibitors of PAX8 transcriptional activity in RMG-I cells; RMG-I TPO-luciferase reporter, SteadyGlo, 24 h; inhibition, % at 12.6 µM; actives 1.2% (n = 360,000); AID 652154;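 active = mean replicate inhibition at least 60% with every replicate also reaching 60%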;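 also: luciferase light reporting Pax8 driven TPO promoter activity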
LMP1 NFkB inh = reduces LMP1-driven NF-kappaB luciferase signal; LMP1-induced NF-kappaB luciferase reporter cells, luminescence; inhibition, % at 12.5 µM; actives 0.69% (n = 350,000); AID 504558; in the data active = inhibition above about 41%
TRPM1 prom inh = MITF TRPM1 promoter inhibition in SK-MEL-5 cells; AID 488899; actives 0.83% (n = 330,000); inhibition, % at 12.5 µM; SK-MEL-5 TRPM1 promoter luciferase, 24 h;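 active = mean inhibition across replicates of 60% or more, whatever share of single replicates reaches that level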
Mdm2 MdmX conf = Mdm2/MdmX (human) interaction inhibition, confirmed; shares compounds with HIF-2a inh; SaOS-2 split-luciferase Mdm2/MdmX complementation, luminescence; inhibition, % at 8 µM; actives 99% (n = 740);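 active = mean inhibition of the luminescence signal across two replicates at or above 26 percent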
HIF-2a inh conf = confirmation of HIF-2a inhibitors. inhibition, % at 18.8 µM. AID 651580. 786-0 RCC cells, HIF-2a luciferase reporter luminescence, overnight. shares compounds with HIF-2a inh. actives 56% (n = 1,800);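 active = mean inhibition across four replicates of at least 40 percent at the single tested concentration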
HIF-1a counter = inhibits HIF-1a reporter, a counter-screen for HIF-2a inhibitors | shares compounds with HIF-2a inh | MiaPaCa-2 HIF-1a luciferase reporter, desferoxamine, overnight | inhibition, % at 18.8 µM | actives 72% (n = 1,800);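 active = mean inhibition of the reporter signal across four replicates at the single tested dose of 50% or more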
Large screens that a line does not name were inactive (follow-up assays come after a bar, where shown).

COC(=O)[C@@H]1[C@@H](CO)[C@@H]2Cn3c(ccc(-c4ccc(OC)cc4)c3=O)[C@H]1N2C(=O)c1ccccc1F	none (no result: HIF-2a inh, Shn3 inh set2, Peg3 prom inh, LMP1 NFkB inh, TRPM1 prom inh)
O=C(Cc1ccccc1)N1CCCCN2[C@H](CO)[C@H](c3ccc(C#Cc4ccccc4)cc3)[C@@H]2C1	none (no result: HIF-2a inh, Shn3 inh set2, Peg3 prom inh, LMP1 NFkB inh, TRPM1 prom inh)
CN1Cc2cnnn2-c2ccccc2C1C#N (configuration not stated)	none
CN1C(=O)NC(=O)C(C)(C2=CCCCC2)C1=O (configuration not stated)	none (no result: PAX8 reporter)
O=C1/C(=C/c2ccccc2)C[C@@]2(O)[C@H]3Cc4ccc(O)c5c4[C@@]2(CCN3CC2CC2)C1O5 (some centres not stated)	HIF-2a inh 95, Shn3 inh set2 95, Peg3 prom inh 100, TRPM1 prom inh 109 (no result: PAX8 reporter) | Mdm2 MdmX conf 103
COc1cc2c(cc1O)C[C@H]1c3c(cc(O)c(OC)c3-2)CCN1C	none
CCCNC(=O)N1[C@@H]2c3ccc(-c4ccccc4OC)c(=O)n3C[C@H]1[C@H](CO)[C@H]2C(=O)O	none (no result: HIF-2a inh, Shn3 inh set2, Peg3 prom inh, LMP1 NFkB inh, TRPM1 prom inh)
C=C1C(=O)OC2CC3(C)OC3C3OC3C3=CC(OC3=O)C12 (configuration not stated)	HIF-2a inh 61, Shn3 inh set2 94, Peg3 prom inh 96 (no result: PAX8 reporter, LMP1 NFkB inh, TRPM1 prom inh) | HIF-2a inh conf 68 | HIF-1a counter inactive
N=C(N)c1c(O)n(C2CCCCC2)c(=O)n(C2CCCCC2)c1=O	HIF-2a inh 52, Peg3 prom inh 77 (no result: PAX8 reporter) | HIF-2a inh conf inactive | HIF-1a counter 97
CN(C)CC#Cc1ccc([C@@H]2[C@@H](CO)N3CCCCN(C(=O)Cc4ccccn4)C[C@H]23)cc1	none (no result: HIF-2a inh, Shn3 inh set2, Peg3 prom inh, LMP1 NFkB inh, TRPM1 prom inh)
CCCCCn1c(=O)c(C(=O)NCc2ccncc2)c(O)c2ccccc21	HIF-2a inh 46 (no result: PAX8 reporter) | HIF-2a inh conf inactive | HIF-1a counter inactive
N#CSCC(=O)N1c2ccccc2CCc2ccccc21	HIF-2a inh 41 | HIF-2a inh conf inactive | HIF-1a counter 72
COC(=O)[C@H]1[C@H](CO)[C@H]2Cn3c(ccc(C4=CCCCC4)c3=O)[C@@H]1N2C(=O)NC(C)C	none (no result: HIF-2a inh, Shn3 inh set2, Peg3 prom inh, LMP1 NFkB inh, TRPM1 prom inh)
O=C1CC(N2CCC(n3c(=O)[nH]c4ccccc43)CC2)C(=O)N1Cc1ccccc1 (configuration not stated)	none (no result: PAX8 reporter)
COc1ccc(CN2Cc3cnnn3-c3ccccc3C2C#N)cc1 (configuration not stated)	HIF-2a inh 90, Peg3 prom inh 93, PAX8 reporter 62, TRPM1 prom inh 98 | HIF-2a inh conf 96 | HIF-1a counter 105
N#CC1c2ccccc2-n2nncc2CN1Cc1cc(Cl)cc(Cl)c1 (configuration not stated)	HIF-2a inh 93, Peg3 prom inh 96, PAX8 reporter 106, LMP1 NFkB inh 62, TRPM1 prom inh 97 | HIF-2a inh conf 98 | HIF-1a counter 107
C[n+]1c(-c2ccccc2)cc(-c2ccc(Cl)cc2)cc1-c1ccccc1	PAX8 reporter inconclusive
COC(=O)C1=C(C(=O)OC)C2OC1c1cc3ccccc3cc12	HIF-2a inh 86, Shn3 inh set2 95, Peg3 prom inh 95, PAX8 reporter 109, TRPM1 prom inh 112 | HIF-2a inh conf 84 | HIF-1a counter 59
O=c1c2ccccc2nc(/C=C/c2ccc([N+](=O)[O-])o2)n1-c1ccc(O)cc1	HIF-2a inh 67, Shn3 inh set2 98, Peg3 prom inh 103, PAX8 reporter 69, LMP1 NFkB inh 86, TRPM1 prom inh 94 | HIF-2a inh conf inactive | HIF-1a counter 105
Nc1ccc2ccc3cccc[n+]3c2c1	none
